The whole screen tested about 290,000 compounds, of which about 3,000 (1%) were called active. Cut-off read from the data, not from the text of the source: active = inhibition mostly above about 36% (no sharp cut-off); inactive = mostly below about 34%. The entries come from a sample that favours actives as a whole.

A short description of the assay: NOD1 signaling inhibitors, primary screen, cell-based, luminescence, uHTS (AID 1578).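 Note: HEK-293T reporter cells stimulated with the NOD1 agonist gamma-tri-DAP.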 To be noted: NOD1-driven NF-kB luciferase reporter cells, at 4 µM, stronger effect = higher value.
What is called inhibition is the drop in the measured response relative to a control, in per cent. For `O=S(=O)(NC1CCCCC1)c1cccc(-c2nnc(-c3ccccc3)o2)c1`, the inhibition was 8.5% (inactive).

Take `CCCCOc1ccc(-c2[nH]ncc2C=O)cc1`: the inhibition is -46% (inactive).

Consider `CCCCC(=O)Nc1cccc(-c2cn3ccccc3n2)c1`, for which the inhibition was -43.7% (inactive).

Turning to `Cc1ccc(NC(=O)c2cc(C)nc3ccccc23)c(C)c1`, the inhibition is -34.7% (inactive).

As to `O=C(NNS(=O)(=O)c1ccccc1)C1CC(c2cccnc2)=NO1` (stereo unspecified), the inhibition is -32.5% (inactive).

`O=C(Nc1nc(-c2ccccc2)cs1)c1ccc(N2CCOCC2)c([N+](=O)[O-])c1`: the inhibition was 104% (active).

On to `CCn1c(-c2ccccc2)c(C(=O)CCl)c2ccccc21`, for which the inhibition is 79.5% (active).

As for `COC(=O)CCc1ccc(O)cc1`, the inhibition is -24% (inactive).

With `Cc1cccc(N2CCN(Cc3nc(-c4ccccc4Cl)oc3C)CC2)n1`, the inhibition is -11.6% (inactive).

As for `Cc1noc(C)c1C(=O)OCC(=O)c1c[nH]c2ccccc12`, the inhibition is -6.2% (inactive).

On to `CCCc1ccc(-c2ccc(/C=C/C(=O)O)cc2)nc1`, for which the inhibition is 76.4% (active).

`CC1CC2(CCCC2)Nc2ccc(F)cc21` (stereo unspecified): the inhibition was -2% (inactive).

`Cc1cccc(OCCOC(=O)C2CCN(S(=O)(=O)c3ccc(C)c(C)c3)CC2)c1`: the inhibition was -9.6% (inactive).

As for `CC(C)c1ccccc1NC(=O)COC(=O)c1cccnc1`, the inhibition is -18.3% (inactive).

For the compound `CC(C)Oc1ccccc1/C=N/NC(=O)c1ccccc1Cl`, the inhibition was 0.5% (inactive).

For the compound `COc1ccc(/C=N/NC(=O)c2cccnc2)cc1O`, the inhibition is 20% (inactive).

On to `Cc1ccc(NC(=O)COC(=O)C(NS(=O)(=O)c2ccc(Cl)cc2)C(C)O)c(Br)c1` (stereo unspecified), for which the inhibition is -22.2% (inactive).

With `O=C(c1ccc(S(=O)(=O)Cc2ccccc2Cl)c([N+](=O)[O-])c1)N1CCOCC1`, the inhibition is 13.5% (inactive).

In the case of `CCc1ccc2c(CN3CCN(S(=O)(=O)c4ccc5c(c4)OCCO5)CC3)cc(=O)oc2c1`, the inhibition is -2.7% (inactive).

In the case of `CCOc1ccccc1N(C)S(=O)(=O)c1ccc2c(c1)N(C(C)=O)CCO2`, the inhibition is 5.2% (inactive).

As for `CC(=O)Nc1ccc(Nc2nc(-c3sc(NC(C)=O)nc3C)cs2)cc1`, the inhibition is 32.9% (inactive).

Take `O=C(COc1cccc(Cl)c1)Nc1nc(-c2ccc(S(=O)(=O)N3CCOCC3)cc2)cs1`: the inhibition was 53.1% (inactive).

As for `CC(NC(=O)CCc1c[nH]c2ccccc12)c1ccccc1` (stereo unspecified), the inhibition is -38.3% (inactive).

As to `Cc1cc(OCc2ccc(C(=O)n3cccn3)o2)ccc1Cl`, the inhibition is -24.5% (inactive).

For the compound `CNC(=O)CCc1[nH]c2ccccc2c1Sc1ccccc1`, the inhibition was 2.6% (inactive).

In the case of `O/N=C/c1cccc[n+]1CCCCCC[n+]1ccccc1/C=N/O`, the inhibition is 27.1% (inactive).

For the compound `COc1ccc(/C=N/NC(=O)CSc2ccccc2)cc1OC`, the inhibition was -7.9% (inactive).

As for `O=C(CCCc1ccccc1)NCCCc1ccccc1`, the inhibition was -23.7% (inactive).

As to `CCO[C@H]1OC(C(=O)N2CCN(C)CC2)=C[C@@H](C)[C@@H]1CCCO`, the inhibition was -35.3% (inactive).

Consider `COc1ccc(CCNC(=O)CCC(=O)N2CCOc3ccc(C)cc32)cc1OC`, for which the inhibition is 10.2% (inactive).

In the case of `CN(C)S(=O)(=O)c1cccc(N=C2NN=C(c3ccccc3)CS2)c1`, the inhibition was 26.1% (inactive).

Regarding `CCn1c(C)nc2cc(-c3nc4n(n3)Cc3ccccc3-4)ccc21`, the inhibition was 94% (active).

Regarding `CC(C)Nc1ncnc2ccc(Br)cc12`, the inhibition was 87.6% (active).

For the compound `CCOC(=O)c1c(CSc2ccccc2)oc2ccc(O)cc12`, the inhibition is 98.6% (active).

In the case of `Cc1cc(C)cc(NC(=S)NCc2cccnc2)c1`, the inhibition is -23.4% (inactive).

Take `Cc1cc(/C=N/Nc2ccc([N+](=O)[O-])cn2)c(C)n1-c1ccccc1`: the inhibition is -31.3% (inactive).

As to `COc1ccc2c(c1)C(=O)C(=O)N2CC1COc2ccccc2O1` (stereo unspecified), the inhibition was -10% (inactive).

For `COP(=O)(OC)C(Nc1ccc([N+](=O)[O-])cc1)c1ccccc1` (stereo unspecified), the inhibition was -11.2% (inactive).

Consider `Cc1ccc(C(=O)NC(=S)N2CCN(c3ccccc3F)CC2)cc1`, for which the inhibition was 19.9% (inactive).

With `CC(=O)Nc1ccc(NC(=O)CSc2nc3nc(-c4cccs4)cc(C(F)(F)F)c3c(=O)[nH]2)cc1`, the inhibition is -6.3% (inactive).

As to `CC(C)N=C(NS(=O)(=O)c1ccccc1)C(Cl)(Cl)Cl`, the inhibition was 62.8% (active).

For the compound `Cc1ccc(S(=O)(=O)c2nc(S(C)(=O)=O)sc2N2CCCCCC2)cc1`, the inhibition was 32.4% (inactive).

On to `Cn1cc(CNCc2cn[nH]c2-c2ccc(F)cc2)c(-c2ccc3c(c2)OCCO3)n1`, for which the inhibition was -22.2% (inactive).

As to `CC1Cc2ccccc2N1c1ncnc2nc[nH]c12` (stereo unspecified), the inhibition was 71.8% (active).

As to `O=C(Nc1ccccc1)c1nnsc1S(=O)(=O)c1ccc(Cl)cc1`, the inhibition is 67.9% (inactive).

With `O=C(C1=NNCC1c1ccccc1)C1CO1` (stereo unspecified), the inhibition is -5.4% (inactive).

Regarding `COCCn1c(C)cc(C(=O)CSc2nnc(C)s2)c1C`, the inhibition was 77.8% (active).

As to `CCOc1cc(/C=N/NC(=O)CSc2cccc3cccnc23)ccc1O`, the inhibition is -32.2% (inactive).

Turning to `COc1cccc(CN(C)CC(=O)NCc2ccccc2Cl)c1`, the inhibition was 8.1% (inactive).

In the case of `C=CCn1c(SCCOc2ccc(OC)cc2)nnc1C(C)NC(=O)c1ccc(OC)cc1` (stereo unspecified), the inhibition was 5.8% (inactive).

`COc1ccc(NC(=O)CCN2C(=O)c3cccc([N+](=O)[O-])c3C2=O)cc1`: the inhibition was -11.3% (inactive).

Turning to `Clc1ccc(OCc2nn[nH]n2)cc1`, the inhibition is 4.7% (inactive).

Consider `CCC1Oc2ccc(C)cc2N(CC(=O)NCCN2CCOCC2)C1=O` (stereo unspecified), for which the inhibition was -21% (inactive).

For the compound `Cc1cc(=O)oc(C)c1C(=O)NNC(=O)C1(C)CC1Br` (stereo unspecified), the inhibition is -8.9% (inactive).

Take `c1ccc(C2NCCn3cccc32)cc1` (stereo unspecified): the inhibition is -14.6% (inactive).

For `CC(=O)N1CCN(c2ccccc2NC(=O)c2ccc(C#N)cc2F)CC1`, the inhibition was 2.6% (inactive).

On to `COc1ccc(-n2c(C)cc(/C=C3/SC(=S)N(C)C3=O)c2C)cc1`, for which the inhibition is -25.3% (inactive).

On to `O=c1cc(C(F)(F)F)[nH]c2c(C(F)(F)F)cccc12`, for which the inhibition was 72.8% (active).

With `CCOCCc1nnc(NC(=O)C(C)Oc2ccccc2)s1` (stereo unspecified), the inhibition is -60.4% (inactive).

In the case of `COc1ccc(CCNC(=O)C2CC(=O)N(C3CCCCCCC3)C2)cc1OC` (stereo unspecified), the inhibition is -23.8% (inactive).

With `Cc1ccc(C(=O)Nc2ccc(Br)c(C(F)(F)F)c2)cc1`, the inhibition was -51.3% (inactive).

For the compound `O=C(/C(=C/O)N=Nc1ccccc1)c1cccs1`, the inhibition is -9.4% (inactive).

Regarding `O=C(Nc1cc2ccccc2oc1=O)c1ccccc1`, the inhibition was 22.4% (inactive).

As for `Cc1ccc(-n2cc(-c3ccccc3)c3c(N4CCOCC4)ncnc32)cc1`, the inhibition was 20.2% (inactive).

`CCCCc1c(C)c(C#N)c2nc3ccccc3n2c1Cl`: the inhibition was 101% (active).

As to `Cc1ccc(C)c(C(=O)CN2Cc3ccccc3C2=O)c1`, the inhibition was -5.3% (inactive).

Turning to `O=Cc1c(NCCN2CCCC2)c2ccccc2[nH]c1=O`, the inhibition was 0.2% (inactive).

For the compound `Cn1ncc2c(NNC(=O)c3ccc(O)cc3)ncnc21`, the inhibition was -28% (inactive).

As to `COC(=O)c1sc(SC)c(S(=O)(=O)C(C)C)c1N/N=C(\C#N)C(=O)c1ccccc1`, the inhibition is -8.9% (inactive).

As for `COc1ccc2cc(/C=C3\SC(=S)NC3=O)c(N3CCOCC3)nc2c1`, the inhibition is 71.4% (active).

Regarding `Cc1ccc(NC(=O)Nc2cccc(C)n2)cc1`, the inhibition is -12.5% (inactive).

As to `CCOc1ccc(S(=O)(=O)NCCSCc2ccco2)cc1`, the inhibition is 3.8% (inactive).

`O=C(Nn1cc(C(=O)Nc2ccc(F)cc2F)c2ccccc2c1=O)c1cnccn1`: the inhibition was -21.1% (inactive).

For `Cc1oc2c(c1C(=O)O)C(=O)c1ccccc1C2=O`, the inhibition is -30.8% (inactive).

Regarding `CS(=O)(=O)N(CC(=O)N/N=C/c1ccc(OCC(=O)N2CCOCC2)cc1)c1ccccc1Cl`, the inhibition was -22.8% (inactive).

As to `c1ccc(CNc2ncnc3ccccc23)cc1`, the inhibition is -16.1% (inactive).

As for `S=C(NC1CCCC1)NC1CCCC1`, the inhibition is 2.9% (inactive).

On to `Cc1ccc(-c2csc(C3=C(O)CN(NC(=O)c4ccc([N+](=O)[O-])cc4)C3=N)n2)cc1`, for which the inhibition was 3.2% (inactive).

Turning to `CC(C)(C)c1ccc(Oc2ccc(N)cn2)cc1`, the inhibition was 65.9% (active).

For the compound `CN(C)S(=O)(=O)c1cccc(NC(=S)N/N=C/c2ccc(O)c(O)c2O)c1`, the inhibition was 56.3% (active).

Turning to `COc1ccccc1CNc1nc(C)c(C(C)=O)s1`, the inhibition is 12.6% (inactive).

In the case of `Cc1nn(Cc2ccc(F)cc2)c(C)c1NC(=O)CCCn1nc([N+](=O)[O-])cc1C`, the inhibition is -34.8% (inactive).

Turning to `COc1cc2c(C(=O)NCCN(C)C)cn(CC(C)C)c(=O)c2cc1OC`, the inhibition is 1.3% (inactive).

Consider `Cc1csc(NC(=O)CSc2nc(C(C)C)nc3ccccc23)n1`, for which the inhibition is 12.9% (inactive).

For the compound `CC(C)=NOc1cc(NC(=O)CCl)cc([N+](=O)[O-])c1`, the inhibition was 89.5% (active).

`O=S(=O)(NCc1ccc2c(c1)OCO2)c1c(F)cc(F)cc1Br`: the inhibition is -29.4% (inactive).

As to `Cc1[nH]n(-c2ccccc2)c(=O)c1/C=N/N1C(=O)c2ccc3c4c(ccc(c24)C1=O)CC3`, the inhibition is 90.8% (active).

With `Oc1c(Cl)cc(Cl)c2c1NCCC2`, the inhibition is -5.4% (inactive).

`CC(C)NC(=O)NC(=O)COC(=O)c1cc[n+]([O-])cc1`: the inhibition is -6.6% (inactive).

On to `COc1ccccc1/C=C/CN1CC(C)OC(C)C1` (stereo unspecified), for which the inhibition was -19.9% (inactive).

In the case of `CC(C)CCN1CCN(Cc2cccn2-c2nccs2)CC1CCO` (stereo unspecified), the inhibition was -20.1% (inactive).

With `COc1ccc(/C=N/Nc2nncc3ccccc23)cc1`, the inhibition was 0.2% (inactive).

As for `Cc1nnc(N/N=C/C(C)c2ccccc2)[nH]c1=O` (stereo unspecified), the inhibition was -10% (inactive).

Turning to `Cc1c(CCO)c(=O)[nH]n1S(=O)(=O)c1ccc(Cl)cc1Cl`, the inhibition is -2.3% (inactive).

As for `O=C(Nc1ccc(N2CCCCC2)cc1)c1ccccn1`, the inhibition was 89.3% (active).

Regarding `Cc1cccc(C)c1OCCNC(=O)c1ccc2ccccc2n1`, the inhibition is 53.9% (inactive).
